Source: PubChem BioAssay AID686970 (National Center for Advancing Translational Sciences (NCATS), 2013)
Screen size: about 360,000 compounds; about 6,000 (1.7%) were called active. Not shown: some 8% with an inconclusive outcome. The sample as a whole holds a higher share of actives than the screen did. Values without a mark were called inactive. Calls follow the shape of the dose curve; as a rule, active = well fitted cell-killing curve with a large enough effect; inconclusive = small, poorly fitted or top-dose-only effect, or effect the other way; inactive = flat fitted curve, though single readings scatter.

Experiment: qHTS for induction of synthetic lethality in tumor cells producing 2HG: qHTS for the HT-1080-NT fibrosarcoma cell line; also: nearly all actives have a fitted effect of over 55% in size
Conditions: HT-1080-NT fibrosarcoma viability, CellTiter-Glo ATP luminescence, 48 h; series mostly up to 46.1 µM; activity, negative = less viability: at the top concentration
Description: Unbiased genomic sequencing for 22 glioma genomes found recurrent mutation of IDH1 on chromosome 2q33, a gene encoding the cytosolic isoform of IDH1 associated with the tricarboxylic acid cycle (TCA) that catalyzes the oxidative decarboxylation of isocitrate, yielding alpha-ketoglutarate and CO2 via NADP+ to NADPH conversion. Subsequent studies confirmed the recurrent IDH mutations in up to 70% of secondary gliomas and in 10% of AML cases. In addition, the somatic mutation of cancer-associated IDH1 is a point mutation resulting in various amino-acid substituents at Arginine132 (IDH1 R132), a key residue found in the enzyme's active site that when mutated, results in the loss-of-function in metabolizing isocitrate but confers a gain-of-function to produce the oncometabolite 2-hydroxyglutarate (2HG). This in effect defines IDH1 as an oncogene and provides an extraordinary opportunity to discover chemical probes against mutant IDH1 that may translate into much needed new therapies for glioma and AML patients.
This assay aims to perform a synthetic lethal screen for chemical probes specific for 2HG-producing tumor cells using matched paired cell lines (1) HT-1080-NT fibrosarcoma cell line that overproduces 2HG and (2) HT-1080-IDH1KD cell line which has IDH1 expression knocked-down. Desirable compounds are toxic to the NT fibrosarcoma cells but not to the IDH1KD cell line. The data in this AID corresponds to the results of the qHTS against the HT-1080-NT fibrosarcoma cell line.
[1] Dang L, Jin S, Su SM. IDH mutations in glioma and acute myeloid leukemia. Trends of Mol Med. 2010; 16(9): 387-97.
[2] Dang L et al. Cancer-associated IDH1 mutations produce 2-hydroxyglutarate. Nature. 2010; 465(7300):966.
NIH Molecular Libraries Probe Production Centers Network [MLPCN]
NIH Chemical Genomics Center [NCGC]
Assay Submitter (PI): Lenny Dang Ph.D., Agios Pharmaceuticals
Suspensions of trypsinized HT-1080-NT cells were dispensed into white, tissue culture-treated, solid 1536-well plates at 5uL/well (750 cells/well final concentration) in RPMI medium supplemented with 5% FBS. Plates were incubated at 37 degrees C for 2 hours, after which 23 nL of compounds or DMSO were delivered to each well using a pin tool. Plates were then incubated at 37 degrees C for an additional 48 hours. CellTiter-Glo viability reagent (Promega) was dispensed into wells (2.5uL/well) and incubated at room temperature for 10 minutes. The plates were measured on a PerkinElmer ViewLux plate reader for luminescent signal (clear filter, 1 sec exp). DMSO-treated control wells and media-only (no cells) control wells were used to normalize %Activity of identified toxic compounds; DMSO-treated wells corresponded to 0%Activity (100% viability), while media-only controls were used to normalize 100%Activity (0% viability).
Concentration-response curves were fitted to the signals arising from the resulting luminescence. The concentration-effect curves were then classified based on curve quality (r2), response magnitude and degree of measured activity, and compounds were subsequently categorized based on their curve class.
Potency is read from the fitted curve at half-maximal effect.

Row | Compound | Potency | activity, negative = less viability
1 | O=c1c2ccccc2nc(CBr)n1-c1ccc(Cl)cc1 |  | -11%
2 | O=[N+]([O-])c1ccc(C2C3C(c4ccccc4)=NC4(CCCCC4)N32)cc1 (stereo not given) |  | 1.87%
3 | Cc1c(Oc2cc(NN3CCCCC3)c([N+](=O)[O-])cc2[N+](=O)[O-])cccc1[N+](=O)[O-] |  | 11%
4 | CC1=CC(=Cc2sc3ccccc3[n+]2C)C=C(C)O1 | 8.2 µM (active) | 
5 | O=P(OC1=CCCCC1)(c1ccccc1)c1ccccc1 |  | 0.74%
6 | Cc1cc(-c2ccc(N)c(C)c2)ccc1N |  | -1.84%
7 | O=C(NC1CCCCC1)N1Cc2cc(N3CCCCC3)ccc2-n2nncc2C1 |  | 9.74%
8 | COc1ccc(CCn2c(O)c(C=NC3CC3)c(=O)[nH]c2=O)cc1OC |  | 0.249%
9 | COC(=O)CN(CCCl)P1(=O)OCCCN1CCCl (stereo not given) |  | 23%
10 | COC(=O)C1=C(c2ccc(OCc3ccccc3)cc2)C[C@@H]2CC[C@H]1N2C(=O)NCc1cccc(F)c1 |  | -7.63%
11 | Cc1ncoc1C(=O)NCC1=C(c2cccc3ccccc23)C[C@@H]2CC[C@H]1N2Cc1ccco1 |  | -7.65%
12 | COC(=O)C1=C(c2ccccc2)C[C@@H]2CC[C@H]1N2C(=O)NCc1ccco1 |  | 10.9%
13 | COc1cc(C2c3cc4c(cc3C(O)C3COC(=O)C23)OCO4)cc(OC)c1OC (stereo not given) | 0.0058 µM (active) | 
14 | C[C@]12CCC3C(CC[C@H]4C[C@@H](O)CC[C@]34C)C1C[C@@H](O)[C@H]2O (stereo not given in full) |  | -0.126%
15 | O=c1c2ccccc2[nH]c(=S)n1-c1cccc(Cl)c1 |  | -1.3%
16 | CN(C)CC1Oc2ccccc2OC1(O)c1ccccc1 (stereo not given) | 8.2 µM (active) | 
17 | CC(C)CN1Cc2cc(N3CCCCC3)ccc2-n2nncc2C1 |  | -1.63%
18 | COC1=CC=C2[C@H]3Cc4ccc(OC)c5c4[C@@]2(CCN3C)C1O5 (stereo not given in full) |  | 10.5%
19 | COc1ccc(C2C=C(C)Oc3c2c(=O)oc2ccccc32)cc1OC (stereo not given) |  | -15.3%
20 | COC(=O)C1=C(c2ccc(Cl)c(C(F)(F)F)c2)C[C@@H]2CC[C@H]1N2C(=O)NC1CC1 |  | -7.4%

Row | Compound | Potency | activity, negative = less viability
21 | CSC1=NP(=S)(SC)N(C)c2nc3n(c21)CCC3 (stereo not given) |  | 7.49%
22 | CCCC(C)n1[nH]c(=O)c2c1NC(=O)CSC2c1ccc(OC)c(OC)c1 (stereo not given) |  | 0.635%
23 | CCc1cccc2c(C#N)cn(CC(=O)N3CCOCC3)c12 |  | -2.69%
24 | CCOC(=O)[C@]12Cc3cc(OC)ccc3[C@H]1N(C(C)C)C(=O)c1ccccc12 | 11.6 µM (active) | 
25 | CC1CCCN1CCC(C(N)=O)(c1ccccc1)c1ccccc1 (stereo not given) |  | -2.83%
26 | COC(=O)C[C@H]1CC[C@H]2NC[C@@H](O)COC[C@@H]2O1 |  | 17.8%
27 | C[C@H]1CN([C@@H](C)CO)C(=O)CCCn2nncc2CO[C@H]1CN(C)C(=O)Oc1cccc2ccccc12 |  | 4.3%
28 | CCOc1cccc(=NC2CCCCC2)c2c(C)[nH]c(C)c12 | 20.6 µM (active) | 
29 | C[C@]12CCC3C(CC[C@H]4C[C@@H](O)CC[C@]34C)C1CC[C@@H]2O (stereo not given in full) |  | -1.7%
30 | COc1cc(C(=O)N2Cc3ccc(Br)cc3-n3nncc3C2)cc(OC)c1OC |  | 28.4%
31 | C[C@]12CC[C@H](O)C[C@H]1CC[C@@H]1C2CC[C@]2(C)[C@@H](C3=CC(=O)OC3)[C@@H](O)C[C@]12O (stereo not given in full) | 5.8 µM (active) | 
32 | Cc1ccc(Cn2nnnc2CN2CCC(n3nnc4ccccc43)CC2)cc1 |  | -22.7%
33 | COC(=O)C1=C(c2ccc(F)cc2F)C[C@@H]2CC[C@H]1N2C(=O)NC1CC1 |  | 7.87%
34 | Cc1nc2ccccc2c(=O)n1-c1ccc(Cl)cc1Cl |  | -2.24%
35 | c1cc2c(c(NC3=NCCCS3)c1)CCCC2 |  | -17.9%
36 | CC(=O)c1c(O)n(C2CCCCCC2)c(=O)[nH]c1=O |  | -4.72%
37 | C=Cn1ccnc1P(=S)(c1cc(N(CC)CC)ns1)c1nccn1C=C |  | -22%
38 | O=c1[nH]c2ccccc2n1C1CCN(C(c2ccccc2)c2nnnn2Cc2ccccc2)CC1 (stereo not given) | 13 µM (active) | 
39 | CCOc1ccc(-c2cc(C)[n+](CCN(CC)CC)c(-c3ccc(OCC)cc3)c2)cc1 | 8.2 µM (active) | 
40 | COc1ccccc1OC(=O)c1ccc(C)c(S(=O)(=O)N2CCOCC2)c1 |  | -2.07%
